Data reported in PubChem BioAssay (NCATS).
Results filed as inconclusive are left out. Values without a mark were called inactive. Active and inactive are the calls of the source. The call rests on the fitted dose curve; in most records, active means well fitted curve in the direction sought with a large enough effect; inconclusive means small, poorly fitted or top-dose-only effect, or another doubt; inactive means no such curve, though single readings can be large; an effect the other way counts as inactive or inconclusive.

Each molecule was assayed against Ubiquitin carboxyl-terminal hydrolase 2 (Homo sapiens) (UniProt O75604) (assay: qHTS for Inhibitors of Ubiquitin-specific Protease USP2a Using CHOP2 as the Reporter: K484 Substrate (AID 652173;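 further: cleavage of internally quenched K48 di-ubiquitin substrate measured as rising fluorescence over time; nearly all actives have a fitted effect of over 70% in size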)). Details: USP2 cleavage of DiUb K48 IQF substrate, fluorescence; series mostly up to 57.5 µM; activity change, negative = inhibition: at the top concentration.
Ubiquitin carboxyl-terminal hydrolase 2 (Homo sapiens), sequence (O75604 whole entry, looked up): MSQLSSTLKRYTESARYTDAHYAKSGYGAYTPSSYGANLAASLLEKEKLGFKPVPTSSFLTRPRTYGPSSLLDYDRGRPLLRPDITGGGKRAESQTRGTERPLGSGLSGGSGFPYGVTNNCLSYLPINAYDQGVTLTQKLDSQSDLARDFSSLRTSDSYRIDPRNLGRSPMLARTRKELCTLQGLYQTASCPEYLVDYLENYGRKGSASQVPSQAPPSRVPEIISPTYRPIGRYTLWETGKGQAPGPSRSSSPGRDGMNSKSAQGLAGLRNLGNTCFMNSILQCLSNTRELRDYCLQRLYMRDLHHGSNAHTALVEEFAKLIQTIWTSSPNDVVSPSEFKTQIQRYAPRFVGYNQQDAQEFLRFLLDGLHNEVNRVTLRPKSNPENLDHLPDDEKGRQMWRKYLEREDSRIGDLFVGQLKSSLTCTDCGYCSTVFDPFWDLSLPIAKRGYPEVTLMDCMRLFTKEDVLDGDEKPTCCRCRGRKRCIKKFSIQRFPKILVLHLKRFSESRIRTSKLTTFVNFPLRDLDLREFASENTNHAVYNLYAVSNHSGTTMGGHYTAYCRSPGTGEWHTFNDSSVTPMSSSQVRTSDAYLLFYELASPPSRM
Procedure, shortened: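 USP2 (dispensed at 5 nM) was pinned with compounds, then DiUb K48 internally quenched fluorescent substrate (dispensed at 100 nM) was added. The buffer was 20 mM Tris pH 8, 2 mM beta-mercaptoethanol and 0.05% CHAPS. Cleavage was read kinetically as rising fluorescence, Ex 525/Em 598.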
Potency means the concentration at half of the fitted maximal effect.

| SMILES | Potency | activity change, negative = inhibition [%] |
| --- | --- | --- |
| N#Cc1ccc(NS(=O)(=O)c2ccc(NC(=O)Cc3ccc(F)c(Cl)c3)cc2)cc1 | 24.3 µM (active) | – |
| O=[S+]([O-])(NCc1nccs1)c1ccc(Nc2nc(-c3ccccc3)cs2)cc1 | – | -9.15 |
| NS(=O)(=O)c1ccc(Nc2nc(-c3ccccc3)cs2)cc1 | 21.7 µM (active) | – |
| N#Cc1ccc(N[S+](=O)([O-])c2ccc(Nc3nc(-c4ccccc4)cs3)cc2)cc1 | – | -13.1 |
| N#Cc1ccc(NS(=O)(=O)c2ccc(NC(=O)Cc3ccc(Cl)c(Cl)c3)cc2)cc1 | 7.69 µM (active) | – |
| Cc1ccc(S(=O)(=O)Nc2ccc(Br)cc2C(=O)Nc2nc(-c3ccccc3)cs2)cc1 | 0.968 µM (active) | – |
| O=C(Nc1nc(-c2ccccc2)cs1)c1ccncc1NS(=O)(=O)c1cccc2cccnc12 | 7.69 µM (active) | – |

Each molecule was assayed against Calcium and integrin-binding protein 1 (Homo sapiens) (UniProt Q99828) (assay: Confirmatory qHTS for Identification of Calcium Integrin Binding Protein 1 (CIB1) Competitor (AID 1508617; further: nearly all actives have a fitted effect of over 65% in size; on activity change, negative = inhibition: on the % scale 0 is the no-effect control and ±100 the full control effect)). Details: CIB1 binding competition assay, biochemical qHTS; series mostly up to 114 µM; activity change, negative = inhibition: at the top concentration.
Calcium and integrin-binding protein 1 (Homo sapiens), sequence (Q99828 whole entry, looked up): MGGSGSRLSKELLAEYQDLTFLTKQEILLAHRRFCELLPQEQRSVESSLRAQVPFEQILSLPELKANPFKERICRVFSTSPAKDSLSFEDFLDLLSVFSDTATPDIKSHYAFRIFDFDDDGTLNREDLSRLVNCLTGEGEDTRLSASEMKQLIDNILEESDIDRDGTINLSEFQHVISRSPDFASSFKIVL
Procedure, shortened: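 Fluorescence polarization competition: CIB1-GST (1 uM final) in 5 mM HEPES pH 7.4, 125 mM NaCl, 5 mM CaCl2, 0.01% Tween20 preincubated 15 min RT with compound (up to 114 uM), then FITC-alphaIIb peptide (100 nM) added, 15 min RT.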

| SMILES | activity change, negative = inhibition [%] | Potency |
| --- | --- | --- |
| N#Cc1ccc(NS(=O)(=O)c2ccc(NC(=O)Cc3ccc(F)c(Cl)c3)cc2)cc1 | 60.4 | – |
| NC[C@@H](O)c1ccc(O)c(O)c1 | 20.1 | – |
| c1ccc(-n2ccc(-c3nnc4n3CCCCC4)c2)cc1 | – | 50.1 µM (active) |
| O=[S+]([O-])(NCc1nccs1)c1ccc(Nc2nc(-c3ccccc3)cs2)cc1 | – | 50.1 µM (active) |
| O=C(O)c1ccc(O)c2ncc(-c3n[nH]nc3-c3ccccc3)cc12 | -9.4 | – |
| O=C(O)c1ccccc1SC1=NS(=O)(=O)c2ccccc21 | -23.4 | – |
| NS(=O)(=O)c1ccc(Nc2nc(-c3ccccc3)cs2)cc1 | – | 50.1 µM (active) |
| N#Cc1ccc(N[S+](=O)([O-])c2ccc(Nc3nc(-c4ccccc4)cs3)cc2)cc1 | – | 44.7 µM (active) |
| Cc1cnc(-c2ccccc2C(C)C)nc1NCc1ccc(-c2ccc(F)nc2)cc1 | – | 112 µM (active) |
| CC1(C)OB(c2ccc(O)c3ncc(N4CCNCC4)cc23)OC1(C)C | – | 31.6 µM (active) |
| Cc1ccc(S(=O)(=O)Nc2cc3c(cc2C(=O)Nc2nc(-c4ccccc4)cs2)OCO3)cc1 | 3.63 | – |
| N#Cc1ccc(NS(=O)(=O)c2ccc(NC(=O)Cc3ccc(Cl)c(Cl)c3)cc2)cc1 | 57.5 | – |
| O=S(=O)(Nc1nccs1)c1ccc(Nc2nc(-c3ccccc3)cs2)cc1 | – | 50.1 µM (active) |
| CC(O)c1ccc(-c2ccc3ncnc(N4CCOCC4)c3c2)o1 (stereo not drawn) | -3.99 | – |
| Cc1ccc(S(=O)(=O)Nc2ccc(Br)cc2C(=O)Nc2nc(-c3ccccc3)cs2)cc1 | 53.5 | – |
| O=C(Nc1nc(-c2ccccc2)cs1)c1ccncc1NS(=O)(=O)c1cccc2cccnc12 | – | 35.5 µM (active) |
| CN(CC(=O)Nc1ccc(N2CCOCC2)cc1)Cc1c(O)ccc2ccccc12 | 1.92 | – |
| Cc1ccc(CNc2ncnc3ccc(-c4ccc([C@@H](C)O)o4)cc23)o1 | -19.4 | – |
| NC(=O)C1CCN(c2ncc(Br)s2)CC1 | – | 50.1 µM (active) |
| Cc1ccc2nc3sc(C(=O)NCc4ccco4)cc3cc2c1 | 17.6 | – |
| CC1CCC2(C1)N=C(Nc1nc3ccccc3o1)NC1=C2C(=O)CCC1 (stereo not drawn) | -4.34 | – |
| CN(C(=O)c1cccs1)c1cccnc1 | – | 31.6 µM (active) |
| CC(=O)NC(c1cccs1)c1cc(Br)c2cccnc2c1O (stereo not drawn) | – | inactive |

These molecules were tested against Calcium and integrin-binding protein 1 (Homo sapiens) (UniProt Q99828) (assay: Primary qHTS for Identification of Calcium Integrin Binding Protein 1 (CIB1) Competitor (AID 1508620;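 on activity change, negative = inhibition: GST tagged CIB1 binding a fluorescein labelled alphaIIb integrin peptide tracer; top concentration of the series differs between compounds; on the % scale 0 is the no-effect control and ±100 the full control effect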)). Details: CIB1-GST / FITC-alphaIIb peptide fluorescence polarization; series mostly up to 114 µM; activity change, negative = inhibition: at the top concentration.
Procedure, shortened: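 Fluorescence polarization competition: CIB1-GST (1 uM final) preincubated with compound 15 min at room temperature, then FITC-labeled alphaIIb peptide (100 nM final) added for another 15 min. Polarization read at Ex 480/Em 540.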

| SMILES | activity change, negative = inhibition [%] | Potency |
| --- | --- | --- |
| NC[C@@H](O)c1ccc(O)c(O)c1 | -9.05 | – |
| c1ccc(-n2ccc(-c3nnc4n3CCCCC4)c2)cc1 | – | 79.4 µM (active) |
| O=C(O)c1ccc(O)c2ncc(-c3n[nH]nc3-c3ccccc3)cc12 | -16.9 | – |
| Cc1cccc(Nc2nc(C#N)nc(NC3CCCC3)n2)c1 | -2.57 | – |
| O=C(Cc1ccc(Cl)c(Cl)c1)Nc1ccc(S(=O)(=O)Nc2cccc(O)c2)cc1 | -14.6 | – |
| O=C(O)c1ccccc1SC1=NS(=O)(=O)c2ccccc21 | -25.6 | – |
| O=C(CSc1ncnc2sc3c(c12)CCCCC3)NCc1ccco1 | -4.89 | – |
| O=S(=O)(c1ccc2c(c1)OCCO2)N1CCN(S(=O)(=O)c2cccc[n+]2[O-])CC1 | 4.63 | – |
| FC(F)(F)c1ccccc1-c1nc(NCc2ccc(Br)cc2)c2ccccc2n1 | 0.0558 | – |
| Cc1cccc(-n2cnc3cc(C(=O)N4CCCC4)ccc32)c1 | 0.905 | – |
| Cc1cccc(Nc2nn3c(=O)c4ccccc4nc3s2)c1 | 3.52 | – |
| CC1(C)OB(c2ccc(O)c3ncc(N4CCNCC4)cc23)OC1(C)C | – | 50.1 µM (active) |
| Cc1noc(C)c1-c1ccc2ncnc(NC(C)c3ccco3)c2c1 (stereo not drawn) | -5.88 | – |
| O=S(=O)(Nc1nccs1)c1ccc(Nc2nc(-c3ccccc3)cs2)cc1 | – | 50.1 µM (active) |
| COc1cccc(-c2no[n+]([O-])c2C#N)c1 | -0.338 | – |
| O=c1c2ccccc2nc2sc(Nc3cccc4ccccc34)nn12 | 3.85 | – |
| O=C1CCc2cc(S(=O)(=O)Nc3cccc(Oc4ccccc4)c3)ccc2N1 | -4.09 | – |
| c1nc(NCc2ccc3c(c2)OCO3)c2cc(-c3ccc4c(c3)OCCO4)ccc2n1 | -4.21 | – |
| O=C(COC(=O)CNC(=O)c1ccccc1)Nc1cc(C(F)(F)F)ccc1Cl | -4.1 | – |
| CCOC(=O)C1CCN(C(=O)C(C)(C)NC(=O)Nc2ccc([N+](=O)[O-])cc2)CC1 | -18.8 | – |
| Cc1ccccc1S(=O)(=O)N1CCc2cc(-c3nc(NC(=O)Cc4ccc5c(c4)OCO5)sc3C)ccc21 | 6.34 | – |
| COC(=O)c1sc2c(c1-c1nc3ccccc3s1)CCNC2 | 1.45 | – |
| Cc1ccc(CNc2ncnc3ccc(-c4ccc([C@@H](C)O)o4)cc23)o1 | -27.8 | – |
| NC(=O)C1CCN(c2ncc(Br)s2)CC1 | – | 39.8 µM (active) |
| Cc1ccc2nc3sc(C(=O)NCc4ccco4)cc3cc2c1 | 0.269 | – |
| CN(C(=O)c1cccs1)c1cccnc1 | – | 50.1 µM (active) |
| CC(=O)NC(c1cccs1)c1cc(Br)c2cccnc2c1O (stereo not drawn) | – | inactive |
| c1ccc(OCc2nnc3ccc(-c4ccccc4)nn23)cc1 | -1.4 | – |
